# Source: PubChem BioAssay (Tox21)
# Active and inactive are the calls of the source. Entries that show only a call come without a potency. Calls come from the whole dose curve; as a rule, active = well fitted curve in the direction sought with a large enough effect in the repeat runs; inconclusive = weak or mixed curves; inactive = flat fitted curve, though single readings scatter.
# Test: qHTS assay to test for compound auto fluorescence at 460 nm (blue) in HepG2 cells (AID 720687)
# Conditions: autofluorescence 405/460 nm, 1 h; series mostly up to 46 µM
# Text: U.S. Tox21 Program National Center for Advancing Translational Sciences [NCATS] NIH Chemical Genomics Center [NCGC] U.S. Environmental Protection Agency [EPA] National Institutes of Environmental Health Sciences [NIEHS] National Toxicology Program [NTP] U.S. Food and Drug Administration [FDA] Tox21 Assay Overview: Compound auto fluorescence often interferes with screening of the compound library against various biological targets and signaling pathways. Some of these compounds may have fluorophoric properties. Such properties may interfere with the assay outputs resulting in false positives and/or negatives. To decrease such complications and ensure the compound activities are relevant in terms of biological response, the Tox21 10K compound library was screened for auto fluorescence. From the fluorophores used as reporter signals in our screening assays, the auto fluorescence equivalencies of compounds against three fluorophores have been evaluated: Triamterene, Fluorescein and Rose Bengal sodium for blue, green and red fluorescence, respectively. The fluorescence intensities were measured using Excitation/Emission wavelengths at 405/460nm, 485/535nm and 540/590nm for blue, green and red labels, respectively. This assay includes the blue fluorescence data.
# Tox21 Assay Protocol Summary: 2,000 HepG2 cells in 5 uL of culture medium (MEM containing 10% FBS) per well were dispensed into black wall/clear bottom 1536-well plates using a Multidrop Combi Dispenser (ThermoFisher Scientific, Waltham, MA). The assay plates were incubated overnight at 37 C to allow cell attachment to the well bottom, followed by the transfer of 23 nL compound or DMSO vehicle by a pintool work station (Kalypsys , San Diego, CA). After the assay plates were incubated for 1 hr at 37 C and 5% CO2, fluorescence intensities in the assay plates were measured by an Envision (PerkinElmer, Shelton, CT) plate reader using three labels for measuring blue, green and red fluorescence at […] 460, 535 and 590 nm respectively.
# Potency is the fitted concentration of half-maximal effect; tags give direction and shape of the fitted curve or compound fluorescence and quenching.
row,SMILES,Potency
1,C[C@@H]1C(=O)NC2=Nc3cccc(Cl)c3CN21,inactive
2,CC(C)[N+]1(C)[C@@H]2CC[C@H]1CC(OC(=O)C(CO)c1ccccc1)C2 (stereo not given in full),inactive
3,CC[N+](CC)(CC)CCC(O)(c1ccccc1)C1CCCCC1 (stereo not given),inactive
4,CC/C=C\C/C=C\C/C=C\C/C=C\C/C=C\CCCC(=O)O,inactive
5,Cc1onc(-c2c(F)cccc2Cl)c1C(=O)N[C@@H]1C(=O)N2[C@@H]1SC(C)(C)[C@@H]2C(=O)O,inactive
6,C[C@H](O)CN(C)C,inactive
7,CCOc1ccc(NC(=S)Nc2ccc(OCC)cc2)cc1,inactive
8,C[C@@H]1C[C@H]2[C@@H]3C[C@H](F)C4=CC(=O)C=C[C@]4(C)[C@@]3(Cl)[C@@H](O)C[C@]2(C)[C@H]1C(=O)COC(=O)C(C)(C)C,inactive
9,COc1cccc(-c2ccc(/C=C\CN3CCCCCC3)cc2Cl)c1,inactive
10,CCc1ncnc2cc(OC)c(OC)cc12,inactive
11,O=C1OC(=O)c2cc(-c3ccc4c(c3)C(=O)OC4=O)ccc21,inactive
12,O=C(O)[C@H]1CN(C/C=C/P(=O)(O)O)CCN1,inactive
13,CN(C)CCc1c[nH]c2ccc(Cn3cncn3)cc12,inactive
14,Cc1ccc2nc(-c3ccc(N)cc3)sc2c1S(=O)(=O)O,22.4 µM [fluorescent] (active)
15,CCCOC(=O)c1ccc(O)cc1,inactive
16,Cc1cc(=O)c(C(=O)N[C@@H](C(=O)N[C@@H]2C(=O)N3C(C(=O)O)=C(CSc4nnnn4C)CS[C@H]23)c2ccc(O)cc2)c[nH]1,inactive
17,S=C1NC=NC2N=CNC12 (stereo not given),inactive
18,N[C@@H](Cc1ccc(O)c(O)c1)C(=O)O,inactive
19,C=CC(N)CCC(=O)O (stereo not given),inactive
20,CC1(C)S[C@@H]2[C@H](NC(=O)[C@@H](NC(=O)N3CCNC3=O)c3ccccc3)C(=O)N2[C@H]1C(=O)O,inactive

row,SMILES,Potency
1,C[S+](C)CCC(N)C(=O)O (stereo not given),inactive
2,NCC1CCC(C(=O)O)CC1 (stereo not given),inactive
3,NCC(O)CC(=O)O (stereo not given),inactive
4,CCCCCCCC/C=C\CCCCCCCC(=O)N(CCO)CCO,inactive
5,CC(C)CCC[C@@H](C)[C@H]1CC[C@H]2[C@@H]3CC=C4C[C@@H](O)CC[C@]4(C)[C@H]3CC[C@]12C,inactive
6,NC(=O)CC[C@@H]1NC(=O)[C@H](Cc2ccccc2)NC(=O)[C@H](Cc2ccc(O)cc2)NC(=O)[C@@H](N)CSSC[C@@H](C(=O)N2CCC[C@H]2C(=O)N[C@@H](CCCN=C(N)N)C(=O)NCC(N)=O)NC(=O)[C@H](CC(N)=O)NC1=O,inactive
7,CCCCCCCC[N+](C)(C)CCCCCCCC,inactive
8,CCCC(=O)c1cc(O)c(O)cc1O,inactive
9,O=C(O)c1cc2cc(Cc3cccnc3)ccc2o1,inactive
10,CC(=O)O[C@H]1C[C@@H]2CC[C@@H]3[C@H](CC[C@@]4(C)[C@H]3C[C@H]([N+]3(C)CCCCC3)[C@@H]4OC(C)=O)[C@@]2(C)C[C@@H]1[N+]1(C)CCCCC1,inactive
11,Cc1ccc(Cl)c(N)c1Cl,inactive
12,O=C(Nc1ccccc1)c1cc(Cl)ccc1O,inactive
13,O=C(O)/C=C/C(O)c1ccc(Cl)cc1 (stereo not given),inactive
14,O=C1CC[C@@H](C(=O)N[C@H]2C[C@@H]2c2ccccc2)N1,inactive
15,O=C(O)c1cc(O)c2c(c1)[C@H]([C@H]1c3cc(C(=O)O)cc(O)c3C(=O)c3c(O[C@@H]4O[C@H](CO)[C@@H](O)[C@H](O)[C@H]4O)cccc31)c1cccc(O[C@@H]3O[C@H](CO)[C@@H](O)[C@H](O)[C@H]3O)c1C2=O,inactive
16,C[C@H](NCCc1ccc(O)cc1)[C@H](O)c1ccc(O)cc1,inactive
17,NC(=O)[C@@H]1C[C@]2(NC(=O)NC2=O)c2cc(F)ccc2O1,inactive
18,CN(C/C=C/c1ccccc1)Cc1cccc2ccccc12,inactive
19,CC(C)Cc1ccc([C@H](C)C(=O)O)cc1,inactive
20,C=C1[C@H](CO)[C@@H](O)C[C@@H]1n1cnc2c(=O)[nH]c(N)nc21,inactive
